# Results from PubChem BioAssay (NCATS).
# Values joined by “and” are separate entries in the source; they are usually repeats but may differ in a detail not shown here. Identical values can stand only once. Records with an inconclusive call do not appear. Where a call stands in place of a potency, no number is given. Some compounds were tested as several samples or in several runs, with calls that do not always agree. Active and inactive are the calls of the source. Calls come from the whole dose curve.
# Key:
# [1] = Cytotoxicity counterscreen for inhibitors of SARS-CoV-2 cell entry (AID 1645845); note: nearly all actives have a fitted effect of over 50% in size
# Outline: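 Counterscreen run in the same HEK293-ACE2 line as the pseudotyped-particle entry assay, without particles. Viability after 48 h at 37 C was read as ATP luminescence, scaled between cell-containing and cell-free wells.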
# [2] = Primary qHTS to identify inhibitors of SARS-CoV-2 cell entry (AID 1645846); details: activity change, negative = inhibition: at 57.1 µM (top of the series) unless noted; note: nearly all actives have a fitted effect of over 45% in size; note: potency is the fitted concentration of half-maximal effect
# Outline: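 Entry measured by luciferase signal 48 h after adding SARS-CoV-2-S pseudotyped MLV particles to HEK293-ACE2 cells preincubated 1 h with compounds. Normalisation: bald particles and spike particles.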
structure (smiles),measurement,setting,value
O=C(CCBr)N1CCN(C(=O)CCBr)CC1,Potency,[1],inactive
same,Potency,[2],inactive
CCOC(=O)c1ccc(OCCN2C[C@H](O)[C@@H](O)[C@H](O)[C@H]2CO)cc1,Potency,[1],inactive
same,"activity change, negative = inhibition",[2],0.637%
Nc1ccc(S(=O)(=O)c2ccc(N)cc2)cc1,Potency,[1],inactive
same,Potency,[2],inactive
N[C@@H](Cc1cc(I)c(Oc2ccc(O)c(I)c2)c(I)c1)C(=O)O,Potency,[1],inactive
same,Potency,[2],inactive
COc1ccc(C2CNC(=O)C2)cc1OC1CCCC1 (stereo not drawn),Potency,[1],inactive
same,"activity change, negative = inhibition",[2],4.15% and -11.8%
C[C@H]1C[C@@H]2[C@H]([C@@H](O)C[C@@]3(C)[C@H]2CC[C@]3(O)C(=O)CO)[C@@]2(C)C=CC(=O)C=C12,Potency,[1],inactive
same,Potency,[2],inactive
C[C@](N)(Cc1ccc(O)cc1)C(=O)O,outcome,[1],inactive [at 5.25 µM]
same,outcome,[2],inactive [at 5.25 µM]
CCn1cc(C(=O)O)c(=O)c2cc(F)c(N3CCNC(C)C3)c(F)c21 (stereo not drawn),Potency,[1],inactive
same,Potency,[2],inactive
Oc1ccc(OCc2ccccc2)cc1,Potency,[1],inactive
same,Potency,[2],inactive and 3.16 µM (active)
O=[N+]([O-])c1cncn1CCN1CCOCC1,Potency,[1],inactive
same,"activity change, negative = inhibition",[2],-6.13%
Cc1c(F)c(N2CCNC(C)C2)cc2c1c(=O)c(C(=O)O)cn2C1CC1 (stereo not drawn),Potency,[1],inactive
same,"activity change, negative = inhibition",[2],-25.6%
CO/N=C(\C(=O)N[C@@H]1C(=O)N2C(C(=O)O)=C(C[N+]3(C)CCCC3)CS[C@H]12)c1csc(N)n1,Potency,[1],inactive
same,"activity change, negative = inhibition",[2],-9.52%
c1ccc2c(CC3=NCCN3)cccc2c1,Potency,[1],inactive
same,"activity change, negative = inhibition",[2],0.334%
CC1(C)O[C@@H]2C[C@H]3[C@@H]4CCC5=CC(=O)C=C[C@]5(C)[C@@]4(F)[C@@H](O)C[C@]3(C)[C@]2(C(=O)CO)O1,Potency,[1],inactive
same,Potency,[2],inactive
CCn1nc(C(=O)O)c(=O)c2cc3c(cc21)OCO3,Potency,[1],inactive
same,Potency,[2],inactive
NCCNCCNCCN,Potency,[1],inactive
same,"activity change, negative = inhibition",[2],2.68%
Cn1c(=O)c2[nH]cnc2n(C)c1=O,Potency,[1],inactive
same,"activity change, negative = inhibition",[2],-18.5% and -12.1%
CCCCCCCCCCCCOCCO,Potency,[1],inactive
same,"activity change, negative = inhibition",[2],-19.3%
CN[C@@H]1CCc2[nH]c3ccc(C(N)=O)cc3c2C1,Potency,[1],inactive
same,"activity change, negative = inhibition",[2],-34.4%
O=C1c2ccccc2C(=O)c2c1ccc(O)c2O,Potency,[1],inactive
same,Potency,[2],inactive
Cn1nnc2c(C(N)=O)ncn2c1=O,Potency,[1],inactive
same,"activity change, negative = inhibition",[2],-15.9% and -14.8%
Cc1c(C(C)C)c(=O)n(-c2ccccc2)n1C,Potency,[1],inactive
same,"activity change, negative = inhibition",[2],-4.29%
C/C(=C(\CCO)SS/C(CCO)=C(\C)N(C=O)Cc1cnc(C)nc1N)N(C=O)Cc1cnc(C)nc1N,Potency,[1],inactive
same,"activity change, negative = inhibition",[2],-31.6%
Cc1cc2cc3c(C)cc(=O)oc3c(C)c2o1,Potency,[1],inactive
same,Potency,[2],inactive
CC1c2ccccc2CN1NC(=O)c1ccc(Cl)c(S(N)(=O)=O)c1 (stereo not drawn),Potency,[1],inactive
same,"activity change, negative = inhibition",[2],-22.6%
Cc1ccc(C(=O)c2ccc(CC(=O)O)n2C)cc1,Potency,[1],inactive
same,Potency,[2],inactive
O=C(O)/C=C\C(=O)O,Potency,[1],inactive
same,Potency,[2],inactive
COC(=O)/C=C\C(=O)OC,Potency,[1],inactive
same,"activity change, negative = inhibition",[2],-18.2%
NCCCCCC(=O)O,Potency,[1],inactive
same,"activity change, negative = inhibition",[2],-19.8% and -25.5%
CC(C(=O)O)c1ccc(/C=C2\CCCCC2=O)cc1 (stereo not drawn),Potency,[1],inactive
same,Potency,[2],inactive
O=C(O)C(S)C(S)C(=O)O (stereo not drawn),Potency,[1],inactive
same,Potency,[2],inactive
CC(=O)Nc1ccc(S(=O)(=O)Nc2cc(C)on2)cc1,Potency,[1],inactive
same,Potency,[2],inactive
CN[C@@H]1[C@H](O)[C@H](NC)[C@H]2O[C@@]3(O)C(=O)C[C@@H](C)O[C@H]3O[C@@H]2[C@H]1O,Potency,[1],inactive
same,Potency,[2],inactive
O=C(O)CCCCC(=O)O,Potency,[1],inactive
same,Potency,[2],inactive
CC(=O)c1ccc(S(=O)(=O)NC(=O)NC2CCCCC2)cc1,Potency,[1],inactive
same,"activity change, negative = inhibition",[2],4.85%
C#C[C@]1(O)CC[C@H]2[C@@H]3CCC4=CC(=O)CC[C@@H]4[C@H]3CC[C@@]21CC,Potency,[1],inactive
same,Potency,[2],inactive
CNC(=O)c1c(I)c(NC(C)=O)c(I)c(C(=O)O)c1I,Potency,[1],inactive
same,Potency,[2],inactive
O=C(C1CCCCC1)N1CC(=O)N2CCCc3ccccc3C2C1 (stereo not drawn),Potency,[1],inactive
same,"activity change, negative = inhibition",[2],0.685%
C[C@@H]1C[C@H]2[C@@H]3C[C@H](F)C4=CC(=O)C=C[C@]4(C)[C@@]3(F)[C@@H](O)C[C@]2(C)[C@@]1(O)C(=O)CO,Potency,[1],inactive
same,Potency,[2],inactive
CC(C)(C)NC[C@H](O)COc1cccc2c1CCCC2=O,Potency,[1],inactive
same,"activity change, negative = inhibition",[2],-5.98%
CC(=O)OC(C)C[N+](C)(C)C (stereo not drawn),Potency,[1],inactive
same,Potency,[2],inactive
CCN1CCCC1CNC(=O)c1cc(S(=O)(=O)CC)c(N)cc1OC (stereo not drawn),Potency,[1],inactive
same,"activity change, negative = inhibition",[2],4.53% and -0.585%
CC(C)CN(C[C@@H](O)[C@H](Cc1ccccc1)NC(=O)O[C@H]1CO[C@H]2OCC[C@H]21)S(=O)(=O)c1ccc(N)cc1,Potency,[1],inactive
same,Potency,[2],inactive
COC(=O)C1=C(C)NC(C)=C(C(=O)OCCc2ccc(N3CCN(C(c4ccccc4)c4ccccc4)CC3)cc2)C1c1cccc([N+](=O)[O-])c1 (stereo not drawn),Potency,[1],inactive
same,"activity change, negative = inhibition",[2],-16.7%
